Shown are actives, neighbours in structure and some others; about 2.2% of the full set was active somewhere.
MITF TRPM1 inh: inhibitors of MITF-dependent TRPM1 promoter reporter, primary screen, cell-based, SK-MEL-5, single point, luciferase; inhibition, % at 12.5 µM; SK-MEL-5 TRPM1 promoter luciferase, 24 h; 0.83% of 330,000 active;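 active means mean inhibition across replicates of 60% or more, whatever share of single replicates reaches that level; inconclusive means some that reach 60%, reason not given; inactive means mean inhibition across replicates below 60%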
LMP1 NFkB inh: EBV LMP1-driven NF-kappaB luciferase reporter inhibitors, primary screen, cell-based, luminescence, single point; 0.69% of 350,000 active; AID 504558, 2011; LMP1-induced NF-kappaB luciferase reporter cells; inhibition, % at 12.5 µM; in the data active means inhibition above about 41%; inconclusive means no clear call, values can overlap the other calls
LGR2 antag: inhibitors of bursicon-induced LGR2 CRE-luciferase signal, primary screen, cell-based, HEK293, CRE-luciferase reporter, bursicon stimulation; Drosophila bursicon receptor LGR2 (rickets); bursicon-stimulated, 4 h; inhibition, % at 9.99 µM; 0.35% of 380,000 active;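 active means drop in luminescence signal, shown as inhibition above about 50% in the replicate tests, limit read from the data, passing the limit was not always enough; inconclusive means probably only some replicates passing the limit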;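 further: agonist challenge used bursicon conditioned medium at about half maximal strength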
PAX8 inh HTS: inhibitors of PAX8-driven TPO luciferase reporter, primary screen, RMG-I cells, single concentration. inhibition, % at 12.6 µM. 1.2% of 360,000 active. SteadyGlo, 24 h. AID 652154, 2013;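 active means mean replicate inhibition at least 60% with every replicate also reaching 60%; inconclusive means only one of the two criteria is met; inactive means mean below 60% and not all replicates reaching 60%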;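 further: luciferase light reporting Pax8 driven TPO promoter activity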
EWS-Fli inh: EWS/Fli-driven NR0B1 reporter inhibitors, primary screen, A673 cells, NR0B1 luciferase, luminescence, MLPCN library; inhibition, % at 12.6 µM; AID 651661, 2012; viability-normalised; 0.67% of 350,000 active;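 active means mean inhibition of at least 50% after viability correction, with every replicate also passing that limit; inconclusive means mean reaches 50% but only one of two replicates passes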;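 further: firefly luciferase signal divided by Alamar Blue viability fluorescence both relative to DMSO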
PGC1a acetyl inh: inhibitors of PGC1a acetylation signal, primary screen, cell-based, U2OS, AlphaScreen, inhibitor mode. AlphaScreen anti-acetyl-lysine; with virally co-expressed GCN5 acetyltransferase. inhibition, % at 15.6 µM. 0.17% of 350,000 active;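 active means every replicate shows inhibition of at least 40%; inconclusive means mean inhibition at least 40% but some replicate below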
A number is an active result; 0 = inactive; ? = inconclusive; - = no result shown; ! = not confirmed by another sample.

SMILES	MITF TRPM1 inh	LMP1 NFkB inh	LGR2 antag	PAX8 inh HTS	EWS-Fli inh	PGC1a acetyl inh
Cc1ccc2[nH]c3c(N4CCN(Cc5ccccc5)CC4)ncnc3c2c1	0	58	-	-	-	0
CSC1=NC(C(Cl)(Cl)Cl)N=C(c2ccc(C)cc2)N1 (configuration not stated)	0	0	0	0	59.5	-
OC[C@@H]1CN(Cc2ccccc2)C[C@H](n2cnc3c(NCc4ccco4)ncnc32)O1	-	-	0	0	0	101.1
CC(=O)NC(C)c1cc(Cl)c2cccnc2c1O (configuration not stated)	0	0	0	0	0	0
C[C@H]1CN([C@@H](C)CO)S(=O)(=O)c2ccc(-c3ccc(C#N)cc3)cc2O[C@@H]1CN(C)Cc1cccc(F)c1	-	-	0	75.6	0	0
CCOc1ccc(-n2c(-c3ccc(Cl)cc3)c[n+]3c2SCC3)cc1	0	0	0	86.3	0	0
COc1cccc(Cn2c(NCc3ccco3)nc3c2c(=O)n(C)c(=O)n3C)c1	-	-	-	0	-	-
O=C(CN1CCOCC1)N[C@H]1CC[C@@H](CCn2cc(C3CCCC3)nn2)O[C@@H]1CO	-	-	0	-	0	0
C/C(=N\NS(=O)(=O)c1ccc([N+](=O)[O-])cc1)c1cccs1	0	58	0	0	0	-
C[C@@H]1CN([C@@H](C)CO)S(=O)(=O)c2ccc(-c3cncnc3)cc2O[C@H]1CN(C)C(=O)C1CCCCC1	-	-	0	0	0	0
C[C@@H]1CCCCO[C@H](CN(C)Cc2ccncc2)[C@H](C)CN([C@H](C)CO)C(=O)c2cc(NC(=O)Nc3ccc(C(F)(F)F)cc3)ccc2O1	-	-	0	95	0	0
CCC(=O)N(CC)C[C@H]1[C@H](c2ccccc2)[C@@H](CO)N1C(C)=O	-	-	0	0	0	0
Cc1ccc(-c2nnc(-c3ccccc3)c(-c3ccccc3)n2)cc1	0	0	0	0	0	-
O=C(Nc1cccc(Cl)c1)Nc1ccnc(-c2cccnc2)n1	0	58	0	0	0	-
COc1ccccc1-c1ccc(C2[C@@H]3CN(S(=O)(=O)c4ccccc4)C[C@H]2N3)cc1 (some centres not stated)	-	-	0	0	53	0
CCc1ccc(-c2cn3nc(C)c(C)nc3n2)cc1	77	84	-	-	-	0
Cc1ccc(-c2ccc([C@@H]3[C@@H]4CN(Cc5ccccc5F)C[C@H]3N4)cc2)cc1	-	-	0	89	0	0
C[C@H](O)C#Cc1ccc2c(c1)O[C@@H](CN(C)C(=O)c1ccccc1)[C@H](C)CN([C@H](C)CO)S2(=O)=O	-	-	0	-	0	0
O=C(C[C@@H]1C[C@H]2c3cc(NC(=O)Nc4ccc(C(F)(F)F)cc4)ccc3O[C@H]2[C@H](CO)O1)NCCc1ccccc1	-	-	0	100	0	0
CC(C)C(=O)Nc1nc2cc3c(cc2s1)OCCO3	0	0	0	0	0	0
C[C@@H]1CN([C@@H](C)CO)S(=O)(=O)c2ccc(C3=CCCCC3)cc2O[C@@H]1CN(C)C(=O)C1CC1	-	-	0	-	0	0
CC(C)(C)N(Cc1ccc2c(c1)OCO2)C(=O)/C=C\S(=O)c1ccccc1 (configuration not stated)	90	0	59	95	0	-
C[C@H](NC(=O)[C@@H]1[C@@H](CO)[C@@H]2Cn3c(cccc3=O)[C@@H]2N1C(=O)C1CC1)c1ccccc1	-	-	0	0	0	0
C[C@@H]1CCCCO[C@H](CN(C)S(=O)(=O)c2ccc(F)cc2)[C@@H](C)CN([C@@H](C)CO)C(=O)c2cc(NC(=O)Nc3ccc4c(c3)OCO4)ccc2O1	-	-	0	0	0	0
CC(C)C#Cc1cnc2c(c1)C(=O)N([C@H](C)CO)C[C@@H](C)[C@H](CN(C)C(=O)c1cccnc1)O2	-	-	0	0	0	0
SMILES	MITF TRPM1 inh	LMP1 NFkB inh	LGR2 antag	PAX8 inh HTS	EWS-Fli inh	PGC1a acetyl inh
C[n+]1c(-c2ccccc2)cc2c(=Cc3ccc([N+](=O)[O-])cc3)c3ccccc3n21	0	0	0	74	0	-
O=C(C[C@H]1C[C@@H]2c3cc(NC(=O)Nc4ccc(C(F)(F)F)cc4)ccc3O[C@@H]2[C@H](CO)O1)NCCc1ccccc1	-	-	0	0	0	0
Cc1noc(C)c1S(=O)(=O)N(C)C[C@@H]1Oc2ccc(NS(=O)(=O)c3ccccc3)cc2C(=O)N([C@@H](C)CO)C[C@@H]1C	-	-	0	0	0	0
CO[C@@H]1CN(C)C(=O)c2cc(NC(=O)NC(C)C)ccc2OC[C@@H](C)N(CCC(F)(F)F)C[C@@H]1C	-	-	0	0	0	0
COc1ccc(S(=O)(=O)N2c3ccccc3OCC2c2ccccc2)cc1 (configuration not stated)	0	0	-	0	-	0
CCOC(=O)c1c(NC(=O)CN2C(=O)NC3(CCCCC3C)C2=O)sc(C)c1C (configuration not stated)	0	0	0	0	-	-
O=C(N/N=C/c1ccccc1)c1ccc(CN2C(=O)c3cccc4cccc2c34)cc1	0	0	0	0	0	-
NC1=CC(=O)C(=O)c2ccccc21	96.7	0	0	0	0	-
CCNC(=S)NNC(=O)c1csc2ccccc12	0	0	0	-	-	59
COc1ccc(-c2cn(CC[C@@H]3CC[C@H](NC(=O)Cc4ccccn4)[C@@H](CO)O3)nn2)cc1	-	-	0	78!	0	0
C[C@@H]1CN([C@H](C)CO)C(=O)c2cc(NC(=O)c3ccncc3)ccc2O[C@@H](C)CCCCO[C@H]1CN(C)Cc1ccc(C(=O)O)cc1	-	-	0	0	0	0
COc1ccc2c3c(n(C)c2c1)[C@H](CO)NCC31CN(C(C)=O)C1	-	-	0	-	0	0
C[C@@H]1CN([C@H](C)CO)C(=O)c2cccc(NC(=O)Nc3ccc(C(F)(F)F)cc3)c2O[C@H]1CN(C)S(C)(=O)=O	-	-	0	0	0	0
CN(/N=C/c1ccc(O)cc1O)c1nc(-c2ccccc2)cc(-c2ccccc2)n1	0	0	0	157.5	0	0
O=S1(=O)c2ccc(Br)cc2OC(COCc2ccccc2)CN1Cc1ccccc1 (configuration not stated)	0	0	0	0	0	-
CCN1CCCC1CNC(=O)c1ccccc1Cl (configuration not stated)	0	0	0	-	-	0

Screening data: PubChem, Broad Institute
